From PubChem BioAssay AID1159580 (chemical genetic matrix, 2015)
Values joined by “and” are separate entries in the source; they are usually repeats but may differ in a detail not shown here. Equal values may be shown once. Screen size: about 5,500 compounds; about 2,000 (36%) were called active. About 18% were inconclusive and are not listed. Rule as the data show it: active = normalized growth mostly below about 0.91 (no sharp cut-off); inconclusive = no clear call, values can overlap the other calls; inactive = mostly above about 0.92. The list shows a part of the results.

Assay: chemical genetic growth profiling, strain panel (AID 1159580);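 also: tested at 20 µM; growth read once vehicle control cultures reached saturation at 30 °C; 1 = growth at the plate median or of vehicle wells; lower values mean less growth of the strain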
Conditions: growth OD

Measured: normalized growth

NCCS
inactive: S. cerevisiae deletion strains, locus YJR075W, strain HOC1, active compounds read low 1.01 | S. cerevisiae deletion strains, locus YKL009W, strain mrt4, active compounds read low 0.998 | S. cerevisiae deletion strains, locus YKL068W, active compounds read low 1 | S. cerevisiae deletion strains, locus YKL085W, strain MDH1 (second series), active compounds read low 1.01 | S. cerevisiae deletion strains, locus YKL085W, strain MDH1, active compounds read low 1.01 | S. cerevisiae deletion strains, locus YKL160W, strain elf1, active compounds read low 0.986 | S. cerevisiae deletion strains, locus YKL190W, strain CNB1, active compounds read low 1.01 | S. cerevisiae deletion strains, locus YKR001C, strain vps1, active compounds read low 1.01 | S. cerevisiae deletion strains, locus YKR026C, strain gcn3, active compounds read low 0.947 | S. cerevisiae deletion strains, locus YKR091W, strain srl3, active compounds read low 0.991 | S. cerevisiae deletion strains, locus YLL001W, strain dnm1, active compounds read low 1 | S. cerevisiae deletion strains, locus YLL026W, active compounds read low 0.996 | S. cerevisiae deletion strains, locus YLL041C, strain sdh2, active compounds read low 0.998 | S. cerevisiae deletion strains, locus YLR027C, strain aat2, active compounds read low 0.984 | S. cerevisiae deletion strains, locus YLR039C, strain RIC1, active compounds read low 1.05 | S. cerevisiae deletion strains, locus YLR058C, strain SHM2, active compounds read low 1.02 | S. cerevisiae deletion strains, locus YLR102C, strain apc9, active compounds read low 1.01 | S. cerevisiae deletion strains, locus YLR113W, strain HOG1, active compounds read low 0.996 | S. cerevisiae deletion strains, locus YLR221C, strain rsa3, active compounds read low 0.992 | S. cerevisiae deletion strains, locus YLR258W, strain gsy2, active compounds read low 0.998 | S. cerevisiae deletion strains, locus YLR262C, strain YPT6 (second series), active compounds read low 0.953 | S. cerevisiae deletion strains, locus YLR262C, strain YPT6, active compounds read low 1.03 | S. cerevisiae deletion strains, locus YLR268W, strain sec22, active compounds read low 1.01 | S. cerevisiae deletion strains, locus YLR320W, strain mms22, active compounds read low 0.985 | S. cerevisiae deletion strains, locus YLR330W, strain CHS5, active compounds read low 1.01 | S. cerevisiae deletion strains, locus YLR342W, strain FKS1 (second series), active compounds read low 1.04 | S. cerevisiae deletion strains, locus YLR342W, strain FKS1, active compounds read low 0.969 | S. cerevisiae deletion strains, locus YLR357W, strain rsc2, active compounds read low 0.962 | S. cerevisiae deletion strains, locus YLR370C, strain arc18, active compounds read low 0.989 | S. cerevisiae deletion strains, locus YLR371W, strain rom2, active compounds read low 1.02 | S. cerevisiae deletion strains, locus YLR384C, strain iki3, active compounds read low 0.999 | S. cerevisiae deletion strains, locus YLR418C, strain cdc73, active compounds read low 1.03 | S. cerevisiae deletion strains, locus YML016C, strain PPZ1, active compounds read low 1.02 | S. cerevisiae deletion strains, locus YML032C, strain rad52, active compounds read low 1.02 | S. cerevisiae deletion strains, locus YML120C, strain ndi1, active compounds read low 0.988 | S. cerevisiae deletion strains, locus YML124C, strain tub3, active compounds read low 1.02 | S. cerevisiae deletion strains, locus YMR058W, strain fet3, active compounds read low 0.985 | S. cerevisiae deletion strains, locus YMR078C, strain ctf18, active compounds read low 1.01 | S. cerevisiae deletion strains, locus YMR125W, strain sto1, active compounds read low 0.968 | S. cerevisiae deletion strains, locus YMR129W, active compounds read low 1.01 | S. cerevisiae deletion strains, locus YMR205C, strain PFK2, active compounds read low 0.983 | S. cerevisiae deletion strains, locus YMR223W, strain ubp8, active compounds read low 1.01 | S. cerevisiae deletion strains, locus YMR231W, strain pep5, active compounds read low 0.999 | S. cerevisiae deletion strains, locus YMR263W, strain SAP30, active compounds read low 1.01 and 0.99 | S. cerevisiae deletion strains, locus YMR307W, strain GAS1, active compounds read low 1.02 | S. cerevisiae deletion strains, locus YNL067W, strain RPL9B, active compounds read low 1.01 | S. cerevisiae deletion strains, locus YNL071W, strain lat1, active compounds read low 0.956 | S. cerevisiae deletion strains, locus YNL128W, strain TEP1, active compounds read low 1.01 | S. cerevisiae deletion strains, locus YNL153C, strain GIM3, active compounds read low 1.01 | S. cerevisiae deletion strains, locus YNL175C, strain NOP13, active compounds read low 1 | S. cerevisiae deletion strains, locus YNL183C, strain NPR1, active compounds read low 0.981 | S. cerevisiae deletion strains, locus YNL197C, strain WHI3, active compounds read low 1.01 | S. cerevisiae deletion strains, locus YNL209W, strain ssb2, active compounds read low 0.989 | S. cerevisiae deletion strains, locus YNL224C, strain SQS1, active compounds read low 1 | S. cerevisiae deletion strains, locus YNL233W, strain BNI4, active compounds read low 1.02 | S. cerevisiae deletion strains, locus YNL248C, strain rpa49, active compounds read low 0.983 | S. cerevisiae deletion strains, locus YNL250W, strain rad50, active compounds read low 1.02 | S. cerevisiae deletion strains, locus YNL271C, strain bni1, active compounds read low 1.01 | S. cerevisiae deletion strains, locus YNL298W, strain CLA4, active compounds read low 1.03 | S. cerevisiae deletion strains, locus YNL307C, strain MCK1, active compounds read low 1.02 | S. cerevisiae deletion strains, locus YNL322C, strain KRE1 (second series), active compounds read low 0.979 | S. cerevisiae deletion strains, locus YNL322C, strain KRE1, active compounds read low 1.01 and 1.02 | S. cerevisiae deletion strains, locus YNR049C, strain mso1, active compounds read low 0.972 | S. cerevisiae deletion strains, locus YNR052C, strain pop2, active compounds read low 1.01 | S. cerevisiae deletion strains, locus YOL006C, strain TOP1, active compounds read low 1.04 | S. cerevisiae deletion strains, locus YOL012C, strain htz1 1.32 | S. cerevisiae deletion strains, locus YOL147C, strain pex11, active compounds read low 1.02 | S. cerevisiae deletion strains, locus YOR001W, strain rrp6, active compounds read low 0.992 | S. cerevisiae deletion strains, locus YOR061W, strain CKA2, active compounds read low 1.02 | S. cerevisiae deletion strains, locus YOR069W, strain VPS5, active compounds read low 1.01 | S. cerevisiae deletion strains, locus YOR070C, strain gyp1, active compounds read low 0.982 | S. cerevisiae deletion strains, locus YOR080W, strain dia2, active compounds read low 0.984 | S. cerevisiae deletion strains, locus YOR083W, strain WHI5 (second series), active compounds read low 1.02 | S. cerevisiae deletion strains, locus YOR083W, strain WHI5, active compounds read low 0.983 | S. cerevisiae deletion strains, locus YOR106W, strain vam3, active compounds read low 0.969 | S. cerevisiae deletion strains, locus YOR136W, strain idh2, active compounds read low 1.02 | S. cerevisiae deletion strains, locus YOR144C, strain elg1, active compounds read low 1.02 | S. cerevisiae deletion strains, locus YOR184W, strain ser1, active compounds read low 0.999 | S. cerevisiae deletion strains, locus YOR231W, strain MKK1, active compounds read low 1.02 | S. cerevisiae deletion strains, locus YOR265W, strain rbl2, active compounds read low 0.997 | S. cerevisiae deletion strains, locus YOR270C, strain vph1, active compounds read low 0.995 | S. cerevisiae deletion strains, locus YOR290C, strain snf2, active compounds read low 0.982 | S. cerevisiae deletion strains, locus YOR316C, strain cot1, active compounds read low 1.02 | S. cerevisiae deletion strains, locus YPL051W, strain arl3, active compounds read low 1 | S. cerevisiae deletion strains, locus YPL055C, strain LGE1, active compounds read low 1.01 | S. cerevisiae deletion strains, locus YPL078C, strain atp4, active compounds read low 0.988 | S. cerevisiae deletion strains, locus YPL106C, strain sse1, active compounds read low 0.957 | S. cerevisiae deletion strains, locus YPL240C, strain hsp82, active compounds read low 0.992 | S. cerevisiae deletion strains, locus YPL241C, strain CIN2, active compounds read low 1.01 and 1 | S. cerevisiae deletion strains, locus YPL256C, strain CLN2, active compounds read low 1.08 | S. cerevisiae deletion strains, locus YPR119W, strain clb2, active compounds read low 1.01 | S. cerevisiae deletion strains, locus YPR141C, strain kar3, active compounds read low 1.03 | S. cerevisiae deletion strains, locus YPR163C, strain tif3, active compounds read low 1.02 | S. cerevisiae deletion strains, locus YPR167C, strain met16, active compounds read low 1.01 | S. cerevisiae deletion strains, strain wtn01, active compounds read low 1.09 | S. cerevisiae strains, strain wild type, active compounds read low 1
